Measured values taken from PubChem BioAssay AID720706 (Broad Institute, 2013).
Values joined by “and” are separate entries in the source; they are usually repeats but may differ in a detail not shown here. Identical values can stand only once. Screen size: about 350,000 compounds; about 5,500 (1.6%) were called active.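 Rule for the calls: active = significant combined selectivity score with lowered wild-type GFP, culture density cut under 30%, mutant RFP and density less affected; inactive = any of these conditions unmet.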 Shown is part of a subset that was picked to be rich in actives.

Assay: GFP drop in mixed WT/humanized-ribosome E. coli culture – GFP/RFP fluorescence, OD600, single point, bacterial rRNA inhibitor project, primary screen (AID 720706)
Conditions: E. coli WT GFP vs humanized-ribosome RFP mutants, 24 h; GFP signal change (wild-type ribosome): stronger effect = lower value, DMSO median 0, no signal -100; OD600 change: measured here: OD600 growth, DMSO median 0, no signal -100; RFP signal change: measured here: RFP humanized mutant strains, DMSO median 0, no signal -100, concentration not given here

Compound | GFP signal change (wild-type ribosome) | OD600 change | RFP signal change
COc1ccc2c3c(n(C)c2c1)[C@H](CO)NCC31CN(S(=O)(=O)c2cccc(C)c2)C1 | -0.56% (inactive) | -33% | 8.22%
COc1cc(C(=O)NCc2cc3cc(Cl)ccc3n2C)cc(OC)c1OC | 4.54% (inactive) | 12% | 5.4%
CO[C@@H]1CN(C)C(=O)c2ccc(NC(=O)C3CC3)cc2OC[C@H](C)N(C(C)=O)C[C@H]1C | 2.84% (inactive) | 2.36% | -2.71%
CCCNC(=O)N(C)C[C@@H]1Oc2ncc(C#CCc3ccccc3)cc2C(=O)N([C@@H](C)CO)C[C@H]1C | 2.5% (inactive) | -2.83% | -0.346%
Cc1ccc(C)c(NC(=O)c2cc(-c3cc(C)cc(C)c3O)n[nH]2)c1 | -26.5% (active) | -6.64% | -4.96%
O=C(/C=C/c1ccc(Cl)cc1)N1CCN(c2ccccc2[N+](=O)[O-])CC1 | -31% (inactive) | -42.6% | -26.6%
COc1ccc(S(=O)(=O)N(C)C[C@@H]2OCCCC[C@@H](C)Oc3ccc(NS(C)(=O)=O)cc3C(=O)N([C@H](C)CO)C[C@@H]2C)cc1 | 2.26% (inactive) | 6.89% | -2.21%
CS(=O)(=O)N1CC2(C1)[C@H](c1ccccc1)[C@@H](CO)N2C(=O)c1ccccc1 | -2.24% (inactive) | 8.82% | -1.96%
COc1ccc(S(=O)(=O)NC(C)C(=O)NCc2ccncc2)cc1Cl (stereo not drawn) | 2.54% (inactive) | 0.925% | -2.25%
CCNC(=O)Nc1ccc2c(c1)C(=O)N(C)[C@H]1CC[C@H](CC(=O)NCC3CCCCC3)O[C@@H]1CO2 | -0.861% (inactive) | -5.67% | 0.251%
O=C(Nc1ccc(N2CCN(C(=O)c3ccccc3)CC2)c(Cl)c1)c1ncn[nH]1 | -24.4% (active) | -14.7% | 0.07%
COC(=O)c1ccc(/C=C2/C(=O)Oc3ccccc32)cc1 | 5.01% (inactive) | 8.63% | -1.53%
O=C(N[C@@H](Cc1ccccc1)C(=O)OCc1ccccc1)c1nc[nH]c1C(=O)N[C@@H](Cc1ccccc1)C(=O)OCc1ccccc1 | 8.68% (inactive) | 15.5% | -0.702%
O=C(CSc1nn(-c2ccc(F)cc2)c(=S)s1)NC1CCS(=O)(=O)C1 (stereo not drawn) | 9.16% (inactive) | 9.88% | 20.6%
CO[C@H]1CN(C)C(=O)c2ccc(NC(C)=O)cc2OC[C@@H](C)N(C(=O)CN(C)C)C[C@@H]1C | -1.24% (inactive) | 6.54% | -4.25%
CO[C@@H]1CN(C)C(=O)c2cc(NC(=O)NC3CCCCC3)ccc2OC[C@@H](C)N(C(C)=O)C[C@H]1C | 1.07% (inactive) | 3.15% | -0.812%
COc1ccc2oc(C(=O)NCC(Cc3ccccc3)N(C)C)c(C)c2c1 (stereo not drawn) | 0.609% (inactive) | -7.21% | 3.26%
CCN(CC(=O)NCc1ccc(F)cc1)S(=O)(=O)c1ccc(Cl)s1 | -6.72% (inactive) | -25.1% | -2.95%
COCC#Cc1ccc2c(c1)O[C@H](CN(C)C(=O)CC1CC1)[C@@H](C)CN([C@@H](C)CO)S2(=O)=O | 1.22% (inactive) | 3.88% | -1.84%
CN1C(CC(=O)Nc2ccc(Br)cc2)c2ccccc2CC1(C)C (stereo not drawn) | -26.3% (active) | -20.9% | -0.455%
O=c1oc(-c2ccccc2NS(=O)(=O)c2ccc(Cl)cc2)nc2ccccc12 | -33.6% (active) | -24.4% | 0.207%

Compound | GFP signal change (wild-type ribosome) | OD600 change | RFP signal change
C[C@@H]1CN([C@H](C)CO)C(=O)c2cc(C#CCN(C)C)cnc2O[C@H]1CN(C)C(=O)NC1CCCC1 | 3.54% (inactive) | 11.4% | -1.39%
CCNC(=O)Nc1ccc2c(c1)C(=O)N(C)[C@@H]1CC[C@@H](CC(=O)NCCOC)O[C@@H]1CO2 | 4.01% (inactive) | 1.31% | -0.262%
COc1ccc2c3c(n(C)c2c1)[C@@H](CO)N(C(=O)C1CC1)CC31CN(C(=O)C2CCOCC2)C1 | -0.396% (inactive) | 5.66% | -5.33%
Cc1cccc(NC(=S)NCCc2ccc(Cl)cc2)c1C | -5.8% (inactive) | -24.2% | 6.65%
O=C(CCC(=O)c1cccs1)NC1CCCCCC1 | 13.3% (inactive) | 16.6% | 0.589%
COc1ccc(-c2cc(=O)oc3cc(OC(C)C(=O)Nc4ccc(CN5CCOCC5)cc4)ccc23)cc1 (stereo not drawn) | -20% (active) | -14.2% | 3.54%
COc1cccc(CN(C)CC(=O)NCc2ccccc2Cl)c1OC | -25.4% (active) | -20.5% | 1.05%
CC(=O)N1C[C@@H]2C(c3ccccc3)[C@H](C1)N2Cc1ccc(F)cc1 (stereo partly drawn) | -7.42% (inactive) and -0.918% (inactive) | -6.55% and 0.0005% | 2.17% and -0.988%
NS(=O)(=O)c1cccc(NC(=O)CSc2nc3ccccc3n2-c2ccccc2)c1 | -43.3% (active) | -4.95% | 0.431%
COCC(=O)Nc1ccc2c(c1)C(=O)N(C)C[C@H](OC)[C@@H](C)CN(CCc1ccccc1)[C@@H](C)CO2 | -2.84% (inactive) | -4.45% | -1.3%
COc1cc(NC(=S)NCc2ccco2)c(OC)cc1Cl | 4.76% (inactive) | 2.73% | 1.65%
CCCN(C)C[C@@H]1OCCCC[C@H](C)Oc2ccc(NS(=O)(=O)c3ccc(C)cc3)cc2C(=O)N([C@H](C)CO)C[C@@H]1C | -0.00475% (inactive) | -4.83% | 1.63%
C[C@H](CO)N1C[C@H](C)[C@@H](CN(C)Cc2ccc3c(c2)OCO3)OCCCC[C@H](C)Oc2ccc(NC(=O)Nc3ccc(C(F)(F)F)cc3)cc2C1=O | 7.88% (inactive) | -5.08% | 3.82%
Cc1ccc(C(=O)NC(=S)NCc2cccnc2)cc1 | -23.8% (inactive) | -23.8% | 5.91%
Cc1ccccc1NC(=S)NC(=O)Cc1ccc(Cl)cc1 | -31.6% (active) | -2.94% | 1.01%
CCCC(=O)Nc1ccc2c(c1)C(=O)N(C)[C@@H]1CC[C@H](CC(=O)NCCOC)O[C@H]1CO2 | 3.48% (inactive) | 0.14% | 0.31%
O=C(C[C@H]1C[C@@H]2c3cc(NS(=O)(=O)c4ccc(F)cc4)ccc3O[C@@H]2[C@H](CO)O1)NCc1cccc(F)c1 | 0.64% (inactive) | -2.85% | 2.59%
C[C@@H]1CN([C@@H](C)CO)S(=O)(=O)c2ccc(-c3ccc(F)cc3)cc2O[C@H]1CN(C)C(=O)c1ccccc1F | -8.04% (inactive) | -21% | -3.3%
CCCC#Cc1ccc([C@@H]2[C@@H](CO)N3C(=O)CN(C(=O)Nc4ccc(F)cc4)C[C@@H]23)cc1 | -0.84% (inactive) | -38.9% | 19.5%
COc1ccc(C2/C(=C(/O)c3ccccc3)C(=O)C(=O)N2C)c(OC)c1 (stereo not drawn) | -2.38% (inactive) | 2.38% | -3.31%
